Measurements as given in PubChem BioAssay AID1347165 (National Center for Advancing Translational Sciences (NCATS), 2019).
Out of some 220,000 compounds screened, about 5,700 (2.6%) were called active. Roughly 18% stayed inconclusive and do not appear here. This is one part of a sample in which actives are shown more often than they occur. Values without a mark were called inactive. Calls follow the shape of the dose curve; as a rule, active = well fitted inhibition curve with a large enough effect; inconclusive = small, poorly fitted or top-dose-only effect; inactive = no such curve, though single readings can be large or run the other way.

target: Lysine-specific demethylase 5B (Homo sapiens) (UniProt Q9UGL1); assay: Primary screen for KDM5B Histone Demethylases FDH-coupled qHTS; settings: FDH-coupled NADH fluorescence (FDH is formaldehyde dehydrogenase); series mostly up to 57.7 µM; activity change, negative = inhibition: at the top concentration; also: nearly all actives have a fitted effect of over 70% in size; as to activity change, negative = inhibition: 0% is about no effect
Sequence (Q9UGL1 whole entry, looked up): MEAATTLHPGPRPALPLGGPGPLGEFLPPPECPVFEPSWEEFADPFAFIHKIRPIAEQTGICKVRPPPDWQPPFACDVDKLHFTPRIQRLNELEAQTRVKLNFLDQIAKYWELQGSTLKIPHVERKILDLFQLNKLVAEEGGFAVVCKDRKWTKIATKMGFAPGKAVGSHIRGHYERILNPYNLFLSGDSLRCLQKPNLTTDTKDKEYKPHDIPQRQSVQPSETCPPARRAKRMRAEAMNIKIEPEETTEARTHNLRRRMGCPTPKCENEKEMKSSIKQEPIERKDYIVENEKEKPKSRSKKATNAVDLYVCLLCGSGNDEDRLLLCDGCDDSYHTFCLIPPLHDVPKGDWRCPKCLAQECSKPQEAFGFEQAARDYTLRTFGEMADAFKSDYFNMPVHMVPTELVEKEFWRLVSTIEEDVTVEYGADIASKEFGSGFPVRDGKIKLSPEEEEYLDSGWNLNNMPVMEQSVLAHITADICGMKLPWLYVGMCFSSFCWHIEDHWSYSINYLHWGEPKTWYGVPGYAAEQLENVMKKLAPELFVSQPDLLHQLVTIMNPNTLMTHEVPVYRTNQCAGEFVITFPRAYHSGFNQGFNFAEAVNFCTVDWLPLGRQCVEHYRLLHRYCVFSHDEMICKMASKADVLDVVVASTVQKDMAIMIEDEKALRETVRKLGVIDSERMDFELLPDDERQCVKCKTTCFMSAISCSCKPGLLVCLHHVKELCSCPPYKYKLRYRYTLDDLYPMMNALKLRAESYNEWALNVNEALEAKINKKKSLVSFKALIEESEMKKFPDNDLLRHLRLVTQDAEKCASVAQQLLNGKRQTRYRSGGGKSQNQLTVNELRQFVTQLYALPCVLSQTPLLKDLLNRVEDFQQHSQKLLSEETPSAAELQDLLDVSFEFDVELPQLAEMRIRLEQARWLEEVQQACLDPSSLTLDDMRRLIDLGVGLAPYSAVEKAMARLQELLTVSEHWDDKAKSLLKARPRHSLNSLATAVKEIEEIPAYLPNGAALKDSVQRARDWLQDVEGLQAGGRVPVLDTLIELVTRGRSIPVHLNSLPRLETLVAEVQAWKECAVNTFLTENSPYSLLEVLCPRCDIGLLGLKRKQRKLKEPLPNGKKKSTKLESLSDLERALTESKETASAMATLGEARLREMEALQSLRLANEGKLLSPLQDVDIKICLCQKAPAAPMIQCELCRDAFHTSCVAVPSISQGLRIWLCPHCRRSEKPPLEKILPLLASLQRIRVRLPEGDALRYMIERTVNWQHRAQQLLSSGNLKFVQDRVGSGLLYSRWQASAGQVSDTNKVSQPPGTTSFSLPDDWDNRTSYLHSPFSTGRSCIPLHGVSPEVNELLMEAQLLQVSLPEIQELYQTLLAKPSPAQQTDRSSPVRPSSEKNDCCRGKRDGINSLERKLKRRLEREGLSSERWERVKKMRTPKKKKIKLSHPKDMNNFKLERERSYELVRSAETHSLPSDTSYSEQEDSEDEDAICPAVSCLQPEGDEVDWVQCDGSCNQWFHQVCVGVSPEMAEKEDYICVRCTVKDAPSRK
Procedure, shortened: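 Here, H3K4me3 peptide (12.5 µM in substrate mix) is demethylated by KDM5BΔAP, 200 nM final, after 10 min compound exposure. Formaldehyde product is coupled through FDH (0.25 U/mL in mix) to NADH fluorescence; 30-min ΔRFU feeds dose-response curves.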
Potency is read from the fitted curve at half-maximal effect.

| SMILES | activity change, negative = inhibition | Potency |
| --- | --- | --- |
| O=C(O)CNS(=O)(=O)c1cccc(F)c1 | -20.7% |  |
| COc1ccccc1C(=O)N1CCC2(C1)C(=NC1CCCC1)NC(=O)N2c1cccnc1 (centres undefined) | 9.75% [at 115 µM] |  |
| Cn1ncc(Br)c1C(=O)NC1CCCC1 | 2.23% |  |
| CSc1ccc(CNC23CC4CC(C)(CC(C)(C4)C2)C3)cc1 | 16.9% |  |
| O=C(NCCn1c(-c2ccccc2)nc2ccccc21)NCc1ccccc1 | -25.5% |  |
| Cc1ccc(C(=O)c2ccccc2C(=O)OCc2c(Cl)cccc2Cl)cc1 | -9.31% |  |
| CC(C)NC(=S)N/N=C1\CCc2ccccc21 | -6.15% |  |
| Cc1[nH]c2ccc(C(=O)N3CCN(C)CC3)cc2c1C | 16.8% |  |
| C=CCNC(=O)c1cn2c(n1)CN(C(=O)c1ccccc1F)CC2 | 14.7% [at 149 µM] |  |
| CN(CCOc1ccccc1Cl)C(=O)c1cc2ccccc2oc1=O | 5.68% |  |
| COc1cccc(CN2CCN(C(=O)c3cnc4ccccn4c3=O)CC2=O)c1 |  | 28.2 µM (active) |
| Cc1cn2nc(C(=O)Nc3ccc(F)cc3C)cc2c(N(C)Cc2ccccc2)n1 |  | 20 µM (active) |
| NC(=O)c1ccc(CN(Cc2cccs2)C2CC2)cc1 | -16.1% |  |
| CCc1noc(-c2cccn3c(CNC(=O)c4cccc(Cl)c4)nnc23)n1 |  | 31.6 µM (active) |
| COc1ccccc1C(=O)N1CCC2(CC1)C(=O)Nc1ccccc12 | 6.29% [at 149 µM] |  |
| O=C(CS(=O)(=O)Cc1coc(-c2ccc(F)cc2)n1)NC1CCCCCC1 | 3.85% |  |
| CCCNc1c(NC(=O)Nc2ccccc2)c(=O)oc2ccccc12 | 2.4% |  |
| COCC1CCN(C(=O)c2ccc3oc(Cc4ccccc4)nc3c2)C1 (centres undefined) | 30.4% |  |
| COC(=O)C1CCN(C(=O)CC[C@H]2CNC(=O)[C@@H]3[C@@H](CCN3Cc3cccs3)N2C)CC1 | -14.8% |  |
| Cn1c(CN2CCOCC2)nnc1C1CCN(c2ncccc2C#N)CC1 |  | 31.6 µM (active) |
| CN(Cc1cccs1)C(=O)Cc1c[nH]c2ccccc12 | 2.68% |  |
| O=C(O)c1cc(Br)c(Cl)[nH]1 | -0.612% |  |
| COc1ccc(Nc2cc(Cl)ccc2C(=O)O)cn1 | -24.1% |  |
| O=C(Nc1c(F)cccc1F)c1cc(-c2ccccn2)nc2ccccc12 | -7.6% |  |
| COc1ccc(C(C)=O)cc1CN1CCN(C/C=C/c2ccccc2)CC1 | -9.81% |  |

| SMILES | activity change, negative = inhibition | Potency |
| --- | --- | --- |
| COc1ccc(-c2cc(N3CCC(NC(=O)c4ccc5c(c4)OCO5)CC3)n[nH]2)cc1 | -11.3% |  |
| CC(=O)N1CCCC2(C1)CN(C)c1ccc(C(=O)NC3CC3)cc12 (centres undefined) |  | 25.1 µM (active) |
| CCn1c(=O)c2ccnn2c2ccc(C(=O)NC3CCCCC3)cc21 |  | 25.1 µM (active) |
| O=C(Cc1cccc(Cl)c1)N1CCC2(CC1)CN[S+](=O)([O-])c1cccnc1O2 |  | 79.4 µM (active) |
| CC1CNC(C)(C)C(O)C1 (centres undefined) | 22.2% |  |
| c1ccc(-c2noc(-c3ccccc3OC3CCNC3)n2)cc1 (centres undefined) |  | 20 µM (active) |
| CCOC(=O)C1CCN(C(=O)c2ccc(-c3ccc(N4CCCCCC4)nc3)cc2)CC1 |  | 15.8 µM (active) |
| N#Cc1cccc(CN2C[C@H](O)C[C@H]2c2nc(-c3ccccn3)no2)c1 | -20.8% [at 86.2 µM] |  |
| CC1CCC2CCCCC2N1C(=O)c1cc([N+](=O)[O-])cc([N+](=O)[O-])c1 (centres undefined) | 15.2% |  |
| CCOc1ccc(-c2cc3c(=O)n(CC(=O)NCc4ccc(OC)cc4)ccn3n2)cc1 | -6.91% |  |
| Cc1ccc(-c2csc3c2NC(=O)CC3c2ccc(C)cc2)cc1 (centres undefined) | -12.4% |  |
| Cc1noc(C)c1COc1ccc(C(=O)NCCOc2ccccc2)cc1 | 22.7% |  |
| CC(C)n1nc(C(=O)Nc2ccc(Nc3ccccc3)cc2)c2ccccc2c1=O | 5.18% |  |
| COc1ccc(OCC2(C)COc3ccc(C(=O)Nc4cccnc4)cc3N2)cc1 (centres undefined) |  | 31.6 µM (active) |
| COCC(=O)N[C@H]1C[C@H]2C(=O)Nc3ccc(/C=C/c4ccc(OC)cc4)cc3C(=O)N2C1 |  | 28.2 µM (active) |
| Cc1ccc(CNC(=O)Cc2cn(C)c3ccccc23)cc1 | 31% |  |
| CN1C[C@]2(C=C3CCCCC3n3c(=O)n(-c4ccccc4)c(=O)n32)N=C1NC(=O)c1ccccc1 (some centres undefined) | 14% |  |
| Cc1ccc(F)cc1NC(=O)CCc1c[nH]c2ccccc12 | 17.4% |  |
| Cc1cccc2nnc(N3CCN(C(=O)c4ccc(F)c(F)c4)CC3)n12 |  | 28.2 µM (active) |
| Cc1c(-c2ccccc2)nc2ccccc2c1C(=O)OCC(N)=O | -1.96% |  |
| CCc1cccc2c(C(=O)C(Nc3cccc(CO)c3)c3ccccc3)c[nH]c12 (centres undefined) | -20.6% |  |
| O=C(NC1CCN(c2cc(-c3ccc(F)cc3)[nH]n2)C1)c1ccc2c(c1)OCO2 (centres undefined) | -28% |  |
| CCC(CC)NC(=O)c1ccc(-c2nnc3ccc(NC(=O)C4CCC4)cn23)cc1 |  | 10 µM (active) |
| O=C(CCc1ccccc1)NCCn1cccc1-c1nc(-c2ccc3c(c2)OCO3)no1 |  | 31.6 µM (active) |
| Cc1ccc(C)c(NC(=O)C(c2ccccc2)n2cnc3c2c(=O)n(C)c(=O)n3C)c1 (centres undefined) | -13.9% |  |

| SMILES | activity change, negative = inhibition | Potency |
| --- | --- | --- |
| Cc1[nH]c(=O)[nH]c(=O)c1CCC(=O)Nc1nc(C(C)C)cs1 | -2.21% |  |
| CNC(=O)c1cccc(CNC(=O)C=C(C)C)c1 | -5.74% |  |
| Cn1cc(CC(=O)N2CCCc3ncc(C(=O)N4CCCC[C@@H]4c4ccccc4)cc32)c2ccccc21 | -17.3% |  |
| O=C(c1cccc(C(F)(F)F)c1)N1C[C@@H](CO)[C@H](c2ccccn2)C1 | -1.06% |  |
| COc1cccc(CC(=O)NCCc2noc(-c3cccnc3)n2)c1 | 12.9% |  |
| CN(C)C(=O)c1cccc(NCC(=O)NC(=O)NCc2ccccc2)c1 | 0.332% |  |
| COCCOc1ccc(-c2noc([C@@H]3CCCN3Cc3cccnc3)n2)cn1 | -24.5% [at 86.2 µM] |  |
| OC(c1nc2ccc(F)cc2[nH]1)C(O)c1nc2ccc(F)cc2[nH]1 (centres undefined) | 22.8% |  |
| CC(C)Cn1cncc1CNC(=O)c1ccc2nc(-c3ccc(F)cc3)cn2c1 |  | 25.1 µM (active) |
| O=C(COc1ccc(Cl)cc1)Nc1ccc2oc(-c3ccc(F)cc3)nc2c1 | -13.3% |  |
| CC1(c2cccnc2)N(CCOc2ccccc2)C(=O)OC12CCN(C(=O)c1cccc(Cl)c1)CC2 (centres undefined) | -16.2% |  |
| Cn1c(=O)[nH]c(=O)c2c1ncn2CC(O)c1ccccc1 (centres undefined) | 6.84% |  |
| Cc1cccc(C(=O)N2CCC(OC3CCN(Cc4ccccc4)CC3)CC2)c1 | 13.2% |  |
| COc1cccc(C(=O)Oc2ccc(C)cc2C(=O)/C=C/c2ccc(F)cc2)c1 | -3.94% |  |
| COc1cccc(C(=O)Oc2ccc(C3(c4ccc(OC(=O)c5cccc(OC)c5)cc4)OC(=O)c4ccccc43)cc2)c1 | 15.9% |  |
| CCN1CCN(C(c2ccccc2)c2c(O)cc(C)n(CC)c2=O)CC1 (centres undefined) | 4.49% |  |
| Cc1nc(-c2cn(C3CCCN(C(=O)c4cc(F)ccc4F)C3)nn2)no1 (centres undefined) | 18.6% |  |
| CCn1ccnc1CN(C)C1CCCN(CCc2ccccc2)C1 (centres undefined) | -0.558% |  |
| COc1ccc(CNC(=O)c2cccc3c2CCN3C(=O)c2ccc(F)cc2)cc1OC | -17.8% |  |
| O=C1NC[C@@H](CCC(=O)N2CCN(c3ccccn3)CC2)N2C[C@@H](NCc3ccccc3)C[C@@H]12 |  | 31.6 µM (active) |
| O=[N+]([O-])c1ccccc1CN1C[C@H](O)C[C@H]1c1nc(-c2ccc(F)cc2)no1 |  | 25.1 µM (active) |
| COCc1noc(-c2ccc(NCCN3CCNC3=O)nc2)n1 | 30.3% |  |
| CCOC(=O)C(NC(=O)/C=C/c1c(Cl)cccc1Cl)C(=O)OCC | 25.9% |  |
| CNc1c(NC(=O)Cc2ccc(OC)c(OC)c2)c(=O)oc2ccccc12 | -4.5% |  |
| Cc1nc(C(=O)N2CC[C@H](N3CCN(C)CC3)[C@H](CCCO)C2)cs1 | -27.3% |  |

| SMILES | activity change, negative = inhibition | Potency |
| --- | --- | --- |
| COc1cccc(N2C(=O)NC(=NC3CCCC3)C23CCN(C(=O)c2ccc(C)cc2)C3)c1 (centres undefined) | 6.94% [at 115 µM] |  |
| O=C(NCC(=O)N1CCCC(C(F)(F)F)C1)c1ccccc1F (centres undefined) | 9.21% |  |
| O=C(NC12CC3CC(CC(C3)C1)C2)c1cccc2ncccc12 | 8.17% |  |
| CCN1C(=O)C2CC3(CCN(C(=O)c4nccn4C)CC3)CN2C1=O (centres undefined) | -0.431% |  |
| CCN(CC)C(=O)[C@@H](C)C1CC[C@@]2(C)Cc3sc(N)nc3[C@@H](C)[C@@H]2[C@H]1O (some centres undefined) | -5.26% [at 86.2 µM] |  |
| CCCn1nc(C(=O)NCc2cccc(OC)c2)c2ccccc2c1=O | 16.7% |  |
| O=C(Nc1ccccc1F)c1ccc2c(c1)n(Cc1ccccc1)c(=O)c1ccnn12 |  | 31.6 µM (active) |
| N#Cc1c(N)n[nH]c1CCCNc1nc(-c2ccncc2)nc2ccccc12 | -4.51% |  |
| CCN1CCC(N(Cc2cccs2)C(=O)Nc2cc(Cl)ccc2C(=O)OC)CC1 | -26.5% |  |
| CCOc1nccnc1NC1CCN(C(=O)c2cccnc2)CC1 |  | 28.2 µM (active) |
| CCCn1c(=O)n(CC(=O)Nc2ccc(C)c(F)c2)c(=O)c2c1nc(C)n2CCOC | -4.01% |  |
| COc1ccc(OC)c(CCNC(=O)c2nn(C)c3c2CS(=O)(=O)c2ccccc2-3)c1 | 13.7% |  |
| CC(C)NC(=O)NC(=O)CSc1nc(-c2ccco2)nc2ccccc12 | -18.9% |  |
| O=C1CCC(C(=O)NCc2ccc(-c3cnc4c(Oc5ccccc5)nccn34)cc2)N1 (centres undefined) |  | 35.5 µM (active) |
| COc1cc(NC(=O)CSc2nnc3ccc(-c4ccncc4)nn23)cc(OC)c1 | -1.83% |  |
| CN(C)C(=O)NC1CCN(c2nc3ncccc3o2)CC1 |  | 31.6 µM (active) |
| O=C(c1cc(-c2ccc(O)cc2)on1)N1CCOCC1 | -11% |  |
| O=C(NC1CCCCC1)c1cc(C2CC2)on1 | 20.7% |  |
| COCCC(=O)NCC1Cn2cccc2C(=O)N1Cc1ccccc1 (centres undefined) | -21.7% |  |
| NC(=O)c1ccc(NC(=O)C2(Cc3nc4ccccc4s3)CCCCC2)cc1 | -20.3% |  |
| O=C(OCc1nc2ccccc2o1)c1cc(F)cc(F)c1 | -13% |  |
| CCOc1cccc(CC(=O)N2CCc3c([nH]c4ccccc34)C2c2ccc(F)cc2)c1OCC (centres undefined) | -19.1% |  |
| Cc1ccc2nc(COc3ccc(NC(=O)COc4ccccc4F)cc3)cc(=O)n2c1 | -1.56% |  |
| CC(=O)NCC1Cn2cccc2CN1Cc1ccccc1 (centres undefined) |  | 28.2 µM (active) |
